# Screening data deposited in PubChem BioAssay by several laboratories.
# Shown are actives, neighbours in structure and some others; about 3.8% of the full set was active somewhere.
# Mtb hypoxia rep: Mtb hypoxia fluorescent reporter inhibition; M. tuberculosis hypoxia-regulated fluorescent reporter, fluorescence; AID 1159583; 300,000 tested, 0.1% active; fluorescence inhibition, % (concentration not given with the values); in the data active = fluorescence inhibition mostly above about 23%, no sharp cut-off; inactive = mostly below about 17%
# PrPC TRFRET: inhibitors of human cell surface prion protein PrPC; P04156; TR-FRET read-out; inhibition, % at 13.8 µM; 370,000 tested, 0.43% active; in the data active = inhibition above about 24%; also: 0% = median of the test wells and 100% = reference compound wells
# Mtb FBA inh: Mtb fructose-bisphosphate aldolase inhibition. purified M. tuberculosis FBA, fluorescence read-out. P9WQA3. inhibition, % at 1 µM. 360,000 tested, 2.3% active; in the data active = inhibition above about 27%;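 also: 0% = vehicle and 100% = reference inhibitor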
# Target sequence (P9WQA3 whole entry, looked up): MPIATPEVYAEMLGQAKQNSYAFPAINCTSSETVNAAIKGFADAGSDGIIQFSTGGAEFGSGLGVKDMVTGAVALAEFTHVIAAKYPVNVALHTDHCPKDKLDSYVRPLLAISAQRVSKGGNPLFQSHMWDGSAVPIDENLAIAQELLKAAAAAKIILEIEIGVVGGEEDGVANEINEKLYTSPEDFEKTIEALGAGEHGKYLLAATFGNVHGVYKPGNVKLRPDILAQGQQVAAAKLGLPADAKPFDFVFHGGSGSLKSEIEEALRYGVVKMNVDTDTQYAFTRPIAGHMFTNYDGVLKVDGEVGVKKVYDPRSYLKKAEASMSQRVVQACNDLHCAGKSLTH
# GDH-TPI counter: inhibits GDH-TPI coupling enzymes, artifact for Mtb FBA screen; GDH-TPI coupled enzyme counterscreen, NADH absorbance; inhibition, % at 4.8 µM; 360,000 tested, 1.2% active; AID 588335; in the data active = inhibition above about 30%;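 also: 0% = DMSO wells and 100% = wells lacking the enzyme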
# Y pestis TopoI: inhibitors of Yersinia pestis topoisomerase I; AID 504884; 360,000 tested, 0.064% active; activity, % at 10 µM; Y. pestis Topo-I cleavage product accumulation, plate reader; in the data active = activity above about 50%, passing the limit was not always enough
# PrP 5UTR inh: suppresses PrP 5' UTR mRNA reporter expression | cell-based PrP 5' UTR mRNA reporter, plate reader | 340,000 tested, 0.35% active | inhibition, % (no concentration beside the values); in the data active = inhibition above about 52%; also: 0 = median of the neutral control wells
# An asterisk follows results filed as active; . = no result shown; + = active, no number.
SMILES,Mtb hypoxia rep,PrPC TRFRET,Mtb FBA inh,GDH-TPI counter,Y pestis TopoI,PrP 5UTR inh
CC(C)NC(=O)Nc1ccc2c(c1)C(=O)N(C(C)CO)CC(C)C(CN(C)S(=O)(=O)c1ccccc1)O2 (stereo not drawn),-2,.,.,.,.,.
Cc1cccn2c(=O)c3cc(C(=O)NCC4CCCO4)c(=N)n(CC4CCCO4)c3nc12 (stereo not drawn),-12,-53,+,6,0,-15
Oc1ccccc1N=Cc1ccc[nH]1,81*,-15,-3,3,-7,-20
O=C(/C=C/c1cn(-c2ccccc2)nc1-c1cccnc1)N1CCCC1,8,-2,1,3,31,-14
CSc1ccc(C2NN=C(c3ccccc3)S2)cc1 (stereo not drawn),4,1,46*,7,1,16
CCc1ccc(NC(=O)C2CCN(S(=O)(=O)c3c(C)noc3/C=C/N(C)C)CC2)cc1,7,1,-4,24,3,-12
COc1ccc(C=C2OC(=O)C(C(C)=O)=C2O)cc1,.,0,14,59*,4,.
O=C(Cc1cccc2ccccc12)NN=Cc1ccncc1,8,.,.,.,.,.
Cc1nc(N/N=C/c2cccnc2)cc(N2CCOCC2)n1,.,-13,-2,31*,1,.
COc1cc(/C=N/NC(=O)C(=O)NCc2ccco2)cc(Cl)c1O,.,12,-2,36*,4,.
OCCSc1nc(-c2ccccc2)nc2ccc(F)cc12,15,13,1,14,10,-14
CC1CN(C(C)CO)C(=O)c2cccc(NS(=O)(=O)c3ccccc3)c2OC1CN(C)C(=O)Nc1ccc(C(F)(F)F)cc1 (stereo not drawn),5,.,.,.,.,.
CCC(=O)Nc1cccc(-c2cnc3ccccc3n2)c1,-14,-17,-1,31*,6,-25
O=C(O)c1cccc(Cn2c(Cl)c(/C=N/NC(=O)c3cc4ccccc4cc3O)sc2=O)c1,.,-8,-1,59*,-13,-10
CC(/C=N/NC(=O)c1nnn(-c2nonc2N)c1C(C)C)=C\c1ccco1,.,-6,5,37*,0,-1
CCOC(=O)Cc1c(Cl)c2ccccc2[nH]c1=O,9,-1,1,5,4,-17
O=C(CSc1nnc(SCc2ccc(Cl)cc2)s1)NN=Cc1ccc(C(=O)O)cc1,3,.,.,.,.,.
NS(=O)(=O)c1ccc(-c2ccc(C=NNC(=O)c3ccccc3O)o2)cc1,5,.,.,.,.,.
O=C(N/N=C\c1ccc(Cl)s1)c1ccc(Cn2cccn2)o1,.,4,-1,37*,3,-22
COc1ccc(N2CCN(C(=O)COC(=O)c3oc4ccc(OC)cc4c3C)CC2)cc1,-1,6,14,5,12,-26
CCOC(=O)c1ccccc1NC(=O)c1cc2sccc2n1C,8,3,7,32*,0,-3
COc1ccccc1C(=O)N1CCN(c2ccc(N3CCOCC3)nn2)CC1,1,-12,21,6,-3,-6
O=C(Nc1nc2ccc(F)cc2s1)C1=COCCO1,4,0,-2,7,6,7
Cc1ccc(CNC(=O)C2CCCN(S(=O)(=O)c3c(C)noc3/C=C/N(C)C)C2)cc1 (stereo not drawn),9,-2,2,52*,6,-14
Cc1c(/C=N/NC(=O)c2ccc(O)cc2)c2ccccn2c1C(=O)c1ccc(F)cc1,.,-4,-3,32*,-5,-27
SMILES,Mtb hypoxia rep,PrPC TRFRET,Mtb FBA inh,GDH-TPI counter,Y pestis TopoI,PrP 5UTR inh
COc1cc(-c2nc(-c3ccccc3)c(-c3cccs3)[nH]2)cc(OC)c1O,2,2,24,21,-14,-49
COc1ccc(-c2oc3ccccc3c(=O)c2OC(C)=O)cc1,-3,0,+,46*,13,-52
CCOc1ccc(-c2nc(C#N)c(N3CCOCC3)o2)cc1,3,-8,175*,13,10,-21
N/C(=N\N=Cc1cccs1)SC1CC(=O)N(c2ccc(Br)cc2)C1=O (stereo not drawn),5,.,.,.,.,.
CNc1cncc(-c2cccc(OC)c2F)n1,.,-2,+,5,2,.
COc1ccc(C=Cc2c(-c3cccc(C)c3)oc3ccc(-c4ccc5c(c4)OCO5)cc23)cc1,10,.,.,.,.,.
Cc1ccc(S(=O)(=O)NC(CC(C)C)C(=O)Oc2ccc3c4c(c(=O)oc3c2)CCC4)cc1 (stereo not drawn),9,0,+,9,4,-31
COCC(=O)Nc1nnc(-c2cccs2)s1,.,-1,23,25,-7,-20
Cc1ccc(S(=O)(=O)CCC(=O)OCC(=O)c2cc(C)ccc2C)cc1,-6,-3,0,1,24,-8
COc1ccc(-c2nc(C#N)c(NCCCN3CCOCC3)o2)cc1,10,1,149*,11,-7,-16
COc1cccc(C=NNC(=O)C(C)Cn2cnc3ccccc32)c1 (stereo not drawn),6,.,.,.,.,.
CCOc1ccccc1OCCCC(=O)Nc1nc2ccccc2[nH]1,-3,2,1,2,2,-12
COc1ccc(C(=O)NN=C(C)CC(=O)Nc2ccc(N(C)C)cc2)c(OC)c1,5,.,.,.,.,.
Cn1c(/C(C#N)=C/c2ccc(-c3ccc(S(N)(=O)=O)cc3)o2)nc2ccccc21,2,4,-5,40*,-8,-20
Cc1ccc(N2C(=O)c3ccccc3C2C(=O)c2cc(C)ccc2O)cc1 (stereo not drawn),6,0,-7,4,-1,-20
O=c1[nH]c(-[n+]2ccccc2)c(/C=N/N=C(\[O-])c2ccccc2)s1,.,-33,-10,57*,2,-14
COc1ccc(-c2cc(=O)c3c(O)cc(O)cc3o2)cc1,4,-4,2,34*,-9,-19
O=C1C(Cl)=C(NC(=O)c2ccccc2)C(=O)C(Cl)=C1NC(=O)c1ccccc1,8,-19,5,34*,-10,-9
O=C(Nc1nccs1)c1ccc(-c2ccc(Cl)cc2)o1,-2,14,1,54*,7,-62
COc1cccc(C2=CC(=O)CC(c3ccc(F)cc3)C2)c1OC (stereo not drawn),10,.,.,.,.,.
